Results reported in PubChem BioAssay AID488969 (Vanderbilt High Throughput Screening Facility, 2010).
In all, about 110,000 compounds were measured (“z-score”: median about -0.1, highest 2% from about 2 on). Only a selection was taken, and the highest values are over-represented in it overall. Activity calls are given as the source filed them.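 How the source made its calls: active means z-score in the third read window above 3 or below -3; inactive means the rest.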

Target: Metabotropic glutamate receptor 8 (Rattus norvegicus) (UniProt P70579)
Sequence (P70579 whole entry, looked up): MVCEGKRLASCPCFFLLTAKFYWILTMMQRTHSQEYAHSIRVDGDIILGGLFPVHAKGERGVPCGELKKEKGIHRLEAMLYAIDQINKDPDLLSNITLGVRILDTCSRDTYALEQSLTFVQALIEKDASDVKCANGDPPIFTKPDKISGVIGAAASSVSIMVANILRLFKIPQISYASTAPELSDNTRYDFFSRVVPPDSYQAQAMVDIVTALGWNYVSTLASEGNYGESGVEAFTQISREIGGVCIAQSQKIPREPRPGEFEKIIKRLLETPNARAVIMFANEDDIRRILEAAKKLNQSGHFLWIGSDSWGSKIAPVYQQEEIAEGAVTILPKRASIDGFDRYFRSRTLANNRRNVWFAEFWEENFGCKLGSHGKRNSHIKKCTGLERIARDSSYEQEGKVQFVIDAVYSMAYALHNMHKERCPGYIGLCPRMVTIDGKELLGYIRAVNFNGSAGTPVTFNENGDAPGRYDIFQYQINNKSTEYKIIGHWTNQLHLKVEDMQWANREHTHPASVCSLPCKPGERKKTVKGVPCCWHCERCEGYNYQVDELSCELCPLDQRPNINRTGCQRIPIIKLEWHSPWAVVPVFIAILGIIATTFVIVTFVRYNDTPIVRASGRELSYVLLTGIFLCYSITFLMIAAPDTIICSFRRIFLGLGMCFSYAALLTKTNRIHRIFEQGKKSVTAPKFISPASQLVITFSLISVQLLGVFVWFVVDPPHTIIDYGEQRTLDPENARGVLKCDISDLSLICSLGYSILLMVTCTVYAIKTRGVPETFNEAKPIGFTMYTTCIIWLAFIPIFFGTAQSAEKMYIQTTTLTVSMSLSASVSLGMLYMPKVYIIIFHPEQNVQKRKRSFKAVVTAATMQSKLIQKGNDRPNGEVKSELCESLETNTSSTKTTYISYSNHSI
Experiment: rat mGluR8 modulators via GIRK flux, primary screen, cell-based, thallium flux, HTS (AID 488969)
Conditions: HEK293 rat mGluR8, GIRK (G protein-gated inwardly rectifying potassium channel) thallium flux, FluoZin2; at 10 µM; stronger effect = higher value; submaximal glutamate (EC20) added with thallium

Row | SMILES | z-score
1 | COc1ccc(OCC(=O)Nc2cc3oc4ccccc4c3cc2OC)cc1 | -0.347
2 | NNc1nnc(-c2ccccc2)c(-c2ccccc2)n1 | -0.209
3 | COc1ccc2nc(Nc3nc4cc5c(cc4s3)OCO5)sc2c1 | 0.175
4 | O=C(NCC1CCN(c2ccc(S(=O)(=O)N3CCOCC3)cc2)CC1)c1cccc(Cl)c1 | 0.0384
5 | N/C(Cc1cccs1)=N\OC(=O)COc1ccccc1Cl | -2.93
6 | COc1cc(S(=O)(=O)N(Cc2ccc(C)cc2)Cc2ccco2)ccc1-n1cnnn1 | 0.205
7 | COc1ccc(-c2noc(-c3cc(C)cc(C)c3)n2)cc1OC | 0.138
8 | Cc1nn(C)c(C)c1S(=O)(=O)N(CC(=O)NC1CCCCCC1)c1ccc(C(C)C)cc1 | -0.146
9 | C=C1C2(C(=O)Nc3ccc(SC(F)F)cc3)CCC(C2)C1(C)C (stereo unspecified) | 0.546
10 | Cc1ccccc1N=Nc1c(C)[nH]n(C(N)=S)c1=O | 2.97
11 | Brc1ccc2[nH]c3c(N4CCc5ccccc5C4)ncnc3c2c1 | -0.00372
12 | COCc1cc(=O)[nH]c(Nc2nc(C)c3ccccc3n2)n1 | -0.43
13 | CCc1c(C)nc(SCC(=O)N2CCc3ccccc32)[nH]c1=O | 4.54 (active)
14 | Cc1ccc(-c2csc3ncnc(-n4nnc5ccccc54)c23)cc1C | -0.0158
15 | Cc1cc(NC(=O)CSc2nc3ccccc3c(=O)n2Cc2ccccc2)no1 | 4.05 (active)
16 | CCCCn1c(/N=C/c2ccc3c(c2)OCO3)nc2ccccc21 | -0.738
17 | O=C(NCCN1CCCCC1)c1ccco1 | 0.151
18 | COc1cccc(NC(=O)C2CCN(Cc3cnn(-c4ccccc4)c3-n3cccc3)CC2)c1 | -0.463
19 | CC1(C)CC(=O)C/C(=N\NC(=O)Cc2ccccc2)C1 | -0.224

Row | SMILES | z-score
20 | CN1CCN(S(=O)(=O)c2cccc(S(=O)(=O)c3ccc(Cl)cc3)c2)CC1 | 0.2
21 | Nc1c(S(=O)(=O)c2cccs2)c2nc3ccccc3nc2n1Cc1ccc2c(c1)OCO2 | -0.174
22 | CCCOC(=S)NC(=O)c1sc2ccccc2c1Cl | 12 (active)
23 | COc1cc(C)nc(OCCNS(=O)(=O)c2cc(C)ccc2C)n1 | 0.217
24 | C=CCOc1cccc(C2/C(=C(/O)c3ccc(Cl)cc3)C(=O)C(=O)N2CCN2CCOCC2)c1 (stereo unspecified) | -0.349
25 | Cc1ccsc1/C=C(\C#N)C(=O)NCc1ccco1 | -0.0871
26 | COc1ccccc1C1(CCNS(=O)(=O)c2ccc(C)cc2)CCOC(C(C)C)C1 (stereo unspecified) | -0.293
27 | O=c1[nH]c2cccnc2n1Cc1ccco1 | 0.26
28 | CCC1(C)Cc2c(sc3nc(SC)n(Cc4ccccc4)c(=O)c23)CO1 (stereo unspecified) | -0.216
29 | Cc1ccc(Nc2ccc(S(=O)(=O)N3CCOCC3)cc2[N+](=O)[O-])c(C)c1 | 1.29
30 | CCNC(=O)NC(=O)C(C)OC(=O)C1CCN(S(=O)(=O)c2ccc(C)c(C)c2)CC1 (stereo unspecified) | -0.143
31 | CNC(=S)N/N=C1\C(=O)c2cccc3cccc1c23 | 14.1 (active)
32 | CCCc1nc(NCC2CCCO2)c2nnn(Cc3ccccc3)c2n1 (stereo unspecified) | -0.932
33 | C=CCN(Cc1cccc(OC)c1OC)S(=O)(=O)N(C)C | -0.164
34 | Cc1ccc(C2C3=C(NCCN=C3c3ccccc3)C(=O)N2c2ccccc2)cc1 (stereo unspecified) | 3.18 (active)
35 | CC(C)(C)S(=O)c1cccs1 (stereo unspecified) | 0.555
36 | Nc1ncnc2c1ncn2CCNCCc1ccccc1 | -0.981
37 | COC(=O)c1sccc1NC(=O)CSc1ccccc1NS(=O)(=O)c1ccc(Br)cc1 | 2.31
38 | OCCN(Cc1ccccc1)Cc1ccc(C(F)(F)F)cc1 | -0.0102

Row | SMILES | z-score
39 | COc1cccc(C(C(=O)NC2CCCC2)N(Cc2ccco2)C(=O)c2ccco2)c1OC (stereo unspecified) | -0.188
40 | O=C1OCCC1Sc1nc2cc(Cl)ccc2n1Cc1ccccc1 (stereo unspecified) | 6.69 (active)
41 | COc1ccccc1NC(=O)c1sc2nc(-c3ccco3)ccc2c1N | 0.132
42 | Fc1cc(F)c2nc(N3CCCCC3)sc2c1 | -0.14
43 | CCCC(=O)Nc1ccccc1-c1nnn(CC(=O)Nc2ccc(OCC)cc2)n1 | -0.817
44 | COc1nc(N/N=C/c2cc3c(cc2Br)OCO3)nc(N2CCOCC2)n1 | -0.297
45 | COc1cc(C)nc(N(Cc2ccccc2)S(=O)(=O)c2ccccc2)n1 | 2.43
46 | COc1ccccc1OCc1ccc(C(=O)Nc2ccccc2F)cc1 | -0.156
47 | CCc1nc2cc([N+](=O)[O-])c([N+](=O)[O-])cc2[nH]1 | -0.0776
48 | CC(C)(C)NC(=O)c1nc2ccccc2s1 | 0.283
49 | O=C1CCc2cc(S(=O)(=O)NC(C(=O)NCc3cccnc3)c3ccccc3)ccc2N1 (stereo unspecified) | -0.174
50 | CSCCC(NC(=O)c1ccccc1)C(=O)NC1CC1 (stereo unspecified) | 0.177
51 | Cc1[nH]n(-c2ccc([N+](=O)[O-])cc2)c(=O)c1C=NCCc1c(C)[nH]c2ccccc12 | -0.0759
52 | Cc1cc(C)n(-c2nncn2NC(=O)c2ccc(Cl)cc2O)n1 | 2.24
53 | S=C(N/N=C/c1ccc(Cl)cc1)N1CCOCC1 | 11.9 (active)
54 | COc1ccc(-c2nc(NC(=O)CSc3nnc4ccccn34)ns2)cc1 | -0.0274
55 | O=C(Nc1ccccc1C(=O)N/N=C/c1ccco1)c1ccccc1 | 3.37 (active)
56 | O=C(Nc1ccccc1N1CCOCC1)c1ccccc1[N+](=O)[O-] | -0.093
